Measured values reported in ChEMBL document CHEMBL1201862, “PubChem BioAssay data set” (2004).
Out of some 390,000 compounds screened, about 910 (0.23%) were called active. Another 5% or so got no clear call; they are omitted. The rule behind the calls is not given here. Many of the other results were omitted from the sample, so actives are more common in it than they were.

biological target: T1, Ubiquitin carboxyl-terminal hydrolase 1 (Homo sapiens) (UniProt O94782); experiment: Inhibitors of USP1/UAF1: Primary Screen.; format: functional
T1 sequence (whole entry): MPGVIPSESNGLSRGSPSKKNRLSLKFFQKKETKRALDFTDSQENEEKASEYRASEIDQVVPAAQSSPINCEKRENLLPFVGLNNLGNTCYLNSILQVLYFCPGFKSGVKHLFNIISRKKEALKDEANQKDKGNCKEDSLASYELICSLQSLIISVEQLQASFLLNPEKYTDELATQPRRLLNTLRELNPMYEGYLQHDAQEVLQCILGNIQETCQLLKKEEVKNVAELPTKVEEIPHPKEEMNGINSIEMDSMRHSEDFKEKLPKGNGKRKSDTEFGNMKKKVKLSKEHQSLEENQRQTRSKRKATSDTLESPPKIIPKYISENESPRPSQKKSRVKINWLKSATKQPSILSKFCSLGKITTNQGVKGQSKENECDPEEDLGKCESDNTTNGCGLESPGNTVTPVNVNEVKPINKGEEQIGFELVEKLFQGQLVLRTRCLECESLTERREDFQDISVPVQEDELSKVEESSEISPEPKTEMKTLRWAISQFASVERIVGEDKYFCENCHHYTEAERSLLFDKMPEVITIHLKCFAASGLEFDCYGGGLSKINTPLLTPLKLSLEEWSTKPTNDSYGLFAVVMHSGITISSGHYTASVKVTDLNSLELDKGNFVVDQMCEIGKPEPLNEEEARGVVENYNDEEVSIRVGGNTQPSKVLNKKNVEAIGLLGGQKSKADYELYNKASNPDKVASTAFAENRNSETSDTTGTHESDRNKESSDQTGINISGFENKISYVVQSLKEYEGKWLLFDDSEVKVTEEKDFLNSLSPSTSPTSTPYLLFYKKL

Row | SMILES | Potency
1 | CCOC(=O)C(C)C(C)=O (stereo unspecified) | 355 µM (active)
